Unmarked numbers belong to inactive results. Records with an inconclusive call do not appear. Activity calls are given as the source filed them. The call rests on the fitted dose curve; in most records, active means well fitted curve in the direction sought with a large enough effect; inconclusive means small, poorly fitted or top-dose-only effect, or another doubt; inactive means no such curve, though single readings can be large; an effect the other way counts as inactive or inconclusive. Peptide text beside a SMILES is read from it. * marks the point of attachment. Hexanoyl = CCCCCC(=O)*

The text below walks through data of PubChem BioAssay (NCATS).

Test [1] in a line: OV-SAHO Cancer Cell Toxicity qHTS against the NCATS CANVASS Library (AID 1347348). Further: nearly all actives have a fitted effect of over 55% in size. Further: potency means the concentration at half of the fitted maximal effect. The essentials:
(§1)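 Bortezomib titration and single-dose wells served as plate controls. Test compounds, 11 points, acted on 1000 cells/well for 72 h at 37 degrees C; CellTiter-Glo luminescence quantified remaining viable cells.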

Test [2] is described as follows: Panc-1005 Cancer Cell Toxicity qHTS against the NCATS CANVASS Library (AID 1347349). Further: nearly all actives have a fitted effect of over 60% in size. Further: potency means the concentration at half of the fitted maximal effect. The essentials:
as §1
In general terms: In qHTS, concentration-response curves come from the screen itself.

The nature of test [3]: SW1088 Cancer Cell Toxicity qHTS against the NCATS CANVASS Library (AID 1347350). Further: nearly all actives have a fitted effect of over 75% in size. Further: potency means the concentration at half of the fitted maximal effect. The essentials: as §1
Test [4] can be described thus: U-118MG Cancer Cell Toxicity qHTS against the NCATS CANVASS Library (AID 1347351). Further: potency means the concentration at half of the fitted maximal effect. The essentials:
as §1

Test [5] can be described thus: COV-362 Cancer Cell Toxicity qHTS against the NCATS CANVASS Library (AID 1347352). Further: potency means the concentration at half of the fitted maximal effect. The essentials:
(§2)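 First, 1000 cells go into each well and rest for 4 hours. Next, an 11-point dilution range is pinned in. Plates then incubate 72 hours before CellTiter-Glo addition and luminescence reading.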

Test [6] can be described thus: A2780 Cisplatin Sensitive Ovarian Cancer Cell Toxicity qHTS against the NCATS CANVASS Library (AID 1347353). Further: nearly all actives have a fitted effect of over 60% in size. Further: potency means the concentration at half of the fitted maximal effect. The gist of the method: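 Cells are plated at 750 per well and rest for 4 hours. Compounds are added across eleven concentrations, and incubated 72 hours before ATP is quantified by luminescence.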
The nature of test [7]: UWB1.289-WTBRCA1 Cancer Cell Toxicity qHTS against the NCATS CANVASS Library (AID 1347354). Further: potency means the concentration at half of the fitted maximal effect. The gist of the method: as §2
A short description of test [8]: KB-3-1 Cancer Cell Toxicity qHTS against the NCATS CANVASS Library (AID 1347366). Further: nearly all actives have a fitted effect of over 75% in size. The gist of the method:
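Seed KB-3-1 cells at 500/well in DMEM with 10% FBS, add compounds, incubate 72 hr at 37C and 5% CO2, then add CellTiter-Glo and read luminescence after 10 minutes.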

Test [9] is described as follows: qHTS for ATAD5 Agonist screened against the NCATS CANVASS Library (AID 1347367).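 Further: luciferase reporter driven by ATAD5 which rises upon DNA damage.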 The gist of the method:
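Step one plated reporter cells and let them acclimate 5hr. Step two pinned compounds with MMS as positive and 0.46% DMSO as negative control. After 16hr incubation, fluorescence viability then luminescence were read.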

The nature of test [10]: DH5-alpha competent E. coli microbial cell viability qHTS against the NCATS CANVASS Library (AID 1347377). As to conditions: outcome: dose series up to 46.1 µM unless noted. The essentials: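 Bacteria were dispensed at 0.2 OD, then compounds were pin-transferred. Plates were incubated overnight at 37C, after which BacTiter-Glo was added and luminescence measured 20 min later.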

Test [11] can be described thus: Inflammasome Signaling qHTS Counterscreen: IL-1-beta AlphaLISA counterscreen against the NCATS CANVASS Library (AID 1347381).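 Further: cell-free check with purified IL-1β in medium and no THP-1 cells; series mostly up to about 57 µM.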 The essentials:
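Purified IL-1-beta (4 pg/well) + compound, 11-pt conc. series; acceptor beads 6 ug/mL + biotin-Ab 0.6 nM final, 1 h RT; SA-donor 24 ug/ml final, 30 min dark RT; read ex 680/em 615.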

Test [12] can be described thus: Vero-766 cells viability qHTS against the NCATS CANVASS Library: Counterscreen for Zika virus inhibition assay (AID 1347394). Further: nearly all actives have a fitted effect of over 60% in size. Further: potency means the concentration at half of the fitted maximal effect. The essentials:
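This cytotoxicity counterscreen uses African green monkey Vero 766 cells in the absence of Zika virus. Compounds are incubated with cells for 72 h, and ATP-based luminescence reports viability.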

A short description of test [13]: Redox Reaction Profiling qHTS: Assay Interference Panel against the NCATS CANVASS Library (AID 1347401). Further: potency means the concentration at half of the fitted maximal effect. The gist of the method:
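Quantitative HTS over an 11-point series was run in HEPES pH 7.3 with 50 mM NaCl, 200 uM DTT and 5 uM resazurin. Initial and 15-min resorufin fluorescence readings were taken.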

The nature of test [14]: OV-KATE Cancer Cell Toxicity qHTS against the NCATS CANVASS Library (AID 1347345). The gist of the method: as §1
Test [15] is described as follows: HEK293 24hr Apoptosis Induction qHTS against the NCATS CANVASS Library (AID 1347359). The gist of the method: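 HEK293 cells (500/well, DMEM + 10% FBS) were exposed to compounds in an 11-point series for 24 hours at 37 degrees C, then caspase-3/7 activity was read by Caspase-Glo DEVD luciferase luminescence after 15 min.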
Test [16] is described as follows: SDT Cancer Cell Toxicity qHTS against the NCATS CANVASS Library (AID 1347365).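 Further: SDT canine glioma cells 500 per well in 1536 well plates; series mostly up to about 46 µM; nearly all actives have a fitted effect of over 60% in size.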 The essentials:
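Cytotoxicity is measured from cellular ATP: compounds in an 11-point concentration series are pinned onto SDT cells, incubated 72 hr at 37C, then CellTiterGlo is added and luminescence read.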

The nature of test [17]: G06 Cancer Cell Toxicity qHTS against the NCATS CANVASS Library (AID 1347368). The gist of the method:
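Cells were plated at 500 per well, then compounds were added over an 11-point range. After 72 hr at 37C, CellTiterGlo was added and luminescence measured as ATP content.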

Test [18] can be described thus: qHTS for H2AX Agonists against the NCATS CANVASS Library (AID 1347378).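 Further: phospho-H2AX S139 level in CHO-K1 lysates by TR-FRET emission ratio.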 Further: potency means the concentration at half of the fitted maximal effect. The essentials: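 Following overnight seeding, CHO-K1 cells are incubated with a concentration series of compound for 3 hr at 37C (final DMSO 0.76%). Cells are then lysed, detection antibodies added, and emission ratio 665/620 nm recorded after 24 hr at room temperature.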
Test [19] can be described thus: qHTS assay for small molecule disruptors of mitochondrial membrane potential screened against the NCATS CANVASS Library (AID 1347389). The essentials: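 Mitochondrial depolarization in HepG2 cells is scored as a falling aggregate-to-monomer fluorescence ratio after 1 hr compound exposure and 30 min staining with Mito-MPS dye at 37C, each compound tested as an 11-point titration.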

Test [20] can be described thus: qHTS for inhibitors of ER calcium dysfunction: SERCaMP assay screened against the NCATS CANVASS Library (AID 1347393). Further: nearly all actives have a fitted effect of over 40% in size. Further: potency means the concentration at half of the fitted maximal effect. The gist of the method:
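qHTS in SH-SY5Y reporter cells: 16 h compound pretreatment, 4 h thapsigargin, then secreted Gaussia luciferase measured by luminescence.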

As to `CCCc1c2c([nH]c(=O)c1C)C(=O)c1[nH]c(=O)c(C)c(CCC)c1C2=O`, the Potency in [1] was 11.8 µM (active); in test [2] it was 10.6 µM (active); in test [3], 8.41 µM (active); in test [5] it was 7.47 µM (active); in [6], 14.8 µM (active); in test [7], 7.47 µM (active). Further, the Potency in test [13] is 0.857 µM (active). Besides, the Potency result in test [4], in test [8], in [9] and in [12] was “inactive” in each case. Moreover, the molecule was called inactive in [10] and in test [11].

On to `COc1ccc([C@@H]2c3cc4c(cc3C(=O)C(C)C2C)OCO4)cc1OC` (some centres not stated), for which the Potency entry in test [14], in test [1], in test [2], in test [3], in [4] and in test [5] was “inactive” in each case. Besides, the Potency entry in test [6], in test [7], in [15], in test [16], in test [8] and in test [17] was “inactive” in each case. In addition, the Potency result in test [18], in test [19], in test [12] and in test [13] was “inactive” in each case. For the same molecule, the result in test [10] and in test [11] was inactive. The Potency in [20] was 7.67 µM (active).

Take `CCCCCC(=O)N[C@@H](CC(C)C)C(=O)N[C@H](C=O)CCC(=O)O` (Hexanoyl-Leu-Glu-aldehyde): the Potency result in test [14], in test [1], in [2], in test [3], in test [4] and in test [5] was “inactive” each time. Moreover, the Potency result in test [6], in [7], in test [15], in test [16], in test [8] and in test [9] was “inactive” throughout. Moreover, the Potency entry in test [17], in test [18], in test [19], in test [20], in [12] and in test [13] was “inactive” throughout. In addition, the call in test [10] and in test [11] was inactive.

As for `C[C@@H]1CC[C@]2(C(=O)O)CC[C@]3(C)C(=C2[C@H]1C)CC[C@@H]1[C@@]2(C)CC[C@H](O)C(C)(C)[C@@H]2CC[C@]13C`, the Potency is 11.8 µM (active) in test [1]; 21.1 µM (active) in [2]; 23.7 µM (active) in [3]; 34.4 µM (active) in test [18]; 18.6 µM (active) in [12]. The Potency result in test [6], in [15], in test [16], in test [8], in [9] and in [17] was “inactive” each time. In addition, the Potency entry in test [19], in [20] and in test [13] was “inactive” each time. In addition, the result in test [10] and in [11] was inactive.

For the molecule `C=C[C@@]1(C)CC[C@@H]([C@H](C)C(C)=O)O1`, the Potency result in test [14], in test [1], in test [2], in [3], in [4] and in test [5] was “inactive” each time. The Potency result in test [6], in [7], in [15], in [16], in test [17] and in [18] was “inactive” in each case. Besides, the Potency entry in test [19], in test [20], in test [12] and in test [13] was “inactive” throughout. For the same molecule, the molecule was classed as inactive in test [10] and in test [11].

Regarding `CC[C@H](O)CCCCC[C@@H]1NC(=O)[C@H]2CCCCN2C(=O)[C@H]([C@H](C)CC)NC(=O)[C@H](Cc2cn(OC)c3ccccc23)NC1=O`, the Potency in test [2] is 18.8 µM (active); in test [4], 13.3 µM (active); in test [6], 23.5 µM (active); in [12], 6.6 µM (active). The Potency result in test [7], in test [15], in test [8], in test [20] and in [13] was “inactive” throughout. Also, the outcome in test [10] and in test [11] was inactive.
